Data on 15 molecules can be found in PubChem BioAssay (EPA / NIEHS).

Inconclusive results are not listed. The source made the active and inactive calls. The calls were made as follows: active = hit-call score of the fitted dose curve at least 0.9, where 1 is the maximum; inconclusive = response in the unintended direction; inactive = score below 0.9.

Chain of human Ephrin type-B Receptor 1 (EphB1), EPHB1 (gene 2047) (P54762 whole entry, looked up): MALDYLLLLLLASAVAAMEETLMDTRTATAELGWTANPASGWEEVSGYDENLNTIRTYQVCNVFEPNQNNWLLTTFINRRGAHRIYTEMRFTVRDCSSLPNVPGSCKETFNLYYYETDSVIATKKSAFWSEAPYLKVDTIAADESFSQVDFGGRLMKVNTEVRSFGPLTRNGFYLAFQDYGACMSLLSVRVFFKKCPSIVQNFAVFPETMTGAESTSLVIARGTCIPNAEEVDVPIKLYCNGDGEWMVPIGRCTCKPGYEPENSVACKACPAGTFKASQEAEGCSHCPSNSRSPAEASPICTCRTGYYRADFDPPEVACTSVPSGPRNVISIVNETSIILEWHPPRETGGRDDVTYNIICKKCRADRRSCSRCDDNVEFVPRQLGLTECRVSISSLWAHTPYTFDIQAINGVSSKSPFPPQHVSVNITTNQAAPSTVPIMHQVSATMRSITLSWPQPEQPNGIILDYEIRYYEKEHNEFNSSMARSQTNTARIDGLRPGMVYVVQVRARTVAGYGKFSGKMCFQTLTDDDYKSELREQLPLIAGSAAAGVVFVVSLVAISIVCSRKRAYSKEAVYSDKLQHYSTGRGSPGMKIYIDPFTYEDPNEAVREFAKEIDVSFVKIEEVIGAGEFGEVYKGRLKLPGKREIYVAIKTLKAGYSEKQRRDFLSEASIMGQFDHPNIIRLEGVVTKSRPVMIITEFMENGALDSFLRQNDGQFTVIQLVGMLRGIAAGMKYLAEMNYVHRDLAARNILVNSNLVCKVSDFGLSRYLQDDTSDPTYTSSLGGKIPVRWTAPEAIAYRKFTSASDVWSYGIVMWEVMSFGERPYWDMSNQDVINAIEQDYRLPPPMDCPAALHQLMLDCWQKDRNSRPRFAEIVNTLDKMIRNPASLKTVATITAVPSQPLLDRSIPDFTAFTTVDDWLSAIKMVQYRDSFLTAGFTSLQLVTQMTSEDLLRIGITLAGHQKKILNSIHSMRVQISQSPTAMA

This assay has as its target human Ephrin type-B Receptor 1 (EphB1), EPHB1 (gene 2047) (UniProt P54762). Description: NVS_ENZ_hEphB1: NovaScreen (NVS) Enzymatic Assay for human Ephrin type-B Receptor 1 (EphB1) (AID 2283154). As for the experimental part:
NVS_ENZ_hEphB1 is a biochemical, single-readout assay that uses extracted gene-proteins in a cell-free assay. Measurements were taken 1 hour after chemical dosing in a 384-well plate.NVS_ENZ_hEphB1 is one of one assay component(s) measured or calculated from the NVS_ENZ_hEphB1 assay. It is designed to make measurements of enzyme activity, a form of enzyme reporter, as detected with fluorescence intensity signals by Fluorescence and electrophoretic mobility shift technology.Data from the assay component NVS_ENZ_hEphB1 was analyzed into 1 assay endpoint. This assay endpoint, NVS_ENZ_hEphB1, was analyzed in the positive analysis fitting direction relative to DMSO as the negative control and baseline of activity. Using a type of enzyme reporter, loss-of-signal activity can be used to understand changes in the enzymatic activity as they relate to the gene EPHB1. Furthermore, this assay endpoint can be referred to as a primary readout, because this assay has produced multiple assay endpoints where this one serves a enzymatic activity function. To generalize the intended target to other relatable targets, this assay endpoint is annotated to the kinase intended target family, where the subfamily is receptor tyrosine kinase.
Binding assays used specific radioligands (tritiated, iodinated) with non-radioactive competitive displacement ligands in agonist or antagonist protocols (as indicated) and various reference compounds and inhibitors to titrate specific binding to receptors and transporters. Most enzyme assays (CYPs, kinases, phosphatases, proteases, HDACs) used recombinant protein and specific substrates (fluorescence mostly, some colorimetric and radioactive) and inhibitors, followed by a biochemical separation of substrate and product. All assays for the biochemical HTS were initially run in duplicate at a single concentration (10 uM for CYP450 assays and 25 uM for all others). […] Each assay was run with positive and negative controls, and concurrent controls on every plate. The follow-up (secondary) screen tested active chemical-pairs in concentration series, as well as a few additional assays not tested in the primary screen, some selected negative inactives, and several cases re-run in the concentration series for confirmatory purposes.
On to `CN=C=S`, for which the molecule was classed as inactive.

As for `Cc1c(COC(=O)[C@@H]2[C@H](/C=C(\Cl)C(F)(F)F)C2(C)C)cccc1-c1ccccc1`, the molecule was called inactive.

Turning to `Cc1ccc(N=CN(C)C=Nc2ccc(C)cc2C)c(C)c1`, the molecule was called inactive.

For the molecule `C=CCOC(=O)C(C)(C)OC(=O)c1cc(-n2c(=O)cc(C(F)(F)F)n(C)c2=O)ccc1Cl`, the result was inactive.

For the molecule `CN/C(=N\[N+](=O)[O-])NCc1cnc(Cl)s1`, the molecule was called inactive.

For `CC1(C)C(C(=O)OC(C#N)c2cccc(Oc3ccccc3)c2)C1(C)C` (stereo not given), the molecule was classed as inactive.

Consider `CCOC(=O)C(C)OC(=O)c1cc(Oc2ccc(C(F)(F)F)cc2Cl)ccc1[N+](=O)[O-]` (stereo not given), for which the molecule was classed as inactive.

For the molecule `COC(=O)N(C(=O)N1CO[C@@]2(C(=O)OC)Cc3cc(Cl)ccc3C2=N1)c1ccc(OC(F)(F)F)cc1`, the call was inactive.

With `CCOP(=O)(OCC)Oc1nc(Cl)c(Cl)cc1Cl`, the outcome was inactive.

Take `CC1(C)C(C=C(Cl)Cl)C1C(=O)OC(C#N)c1cccc(Oc2ccccc2)c1` (stereo not given): the molecule was classed as inactive.

With `Clc1nc(Cl)nc(Nc2ccccc2Cl)n1`, the call was inactive.

With `O=C(Nc1ccccc1-c1ccc(Cl)cc1)c1cccnc1Cl`, the call was inactive.

For `Nc1c(Cl)c(F)nc(OCC(=O)O)c1Cl`, the call was inactive.

As to `CNC(=O)N(C)c1nnc(C(C)(C)C)s1`, the call was inactive.

Take `Cc1nc(N(C)C)nc(OC(=O)N(C)C)c1C`: the molecule was classed as inactive.
